The list is not random: actives were taken first. Their share in the collection is about 3.6%.
TRHR PAM = allosteric enhancers of human TRH receptor; P34981; TRHR cells, fluo-8 calcium fluorescence, EC20 TRH enhancement; enhancement, % at 2 µM; 0.66% of 360,000 active; AID 493056; in the data active = enhancement above about 30%
Target sequence (P34981 whole entry, looked up): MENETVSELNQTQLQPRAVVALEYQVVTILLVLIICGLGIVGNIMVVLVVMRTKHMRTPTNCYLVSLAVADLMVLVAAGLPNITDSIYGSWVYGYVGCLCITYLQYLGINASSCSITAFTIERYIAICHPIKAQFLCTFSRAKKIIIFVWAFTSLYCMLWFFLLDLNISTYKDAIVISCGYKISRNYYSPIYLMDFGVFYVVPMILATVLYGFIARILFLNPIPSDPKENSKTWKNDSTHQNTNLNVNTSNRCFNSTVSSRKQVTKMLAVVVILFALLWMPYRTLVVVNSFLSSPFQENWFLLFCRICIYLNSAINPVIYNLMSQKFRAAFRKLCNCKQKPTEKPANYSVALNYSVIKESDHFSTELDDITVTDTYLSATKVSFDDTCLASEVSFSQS
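Enhancer read-out: after compound pinning and an initial kinetic agonist-mode read, an EC20 of TRH (10 nM final) was injected and fluo-8 calcium signal (Ex 480/Em 530) followed at 1 s/cycle for 100 cycles in TRHR-expressing cells.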
D1 ag = agonists of human D1 dopamine receptor. P21728. activation, % at 2 µM. AID 504660. 1% of 360,000 active. HEK293 T-REx D1 cells, calcium flux, agonist mode
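Tetracycline-induced HEK293 TREx D1 cells, force-coupled to calcium signalling, were dye-loaded with a no-wash calcium kit. Compound was pin-added after a 10 s baseline. Fluorescence was read kinetically at 1 cycle/s for 180 s, with calcium rises flagged as agonism.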
TRHR ag = TRH receptor (human) agonism | P34981 | TRHR cells, calcium flux fluo-8, FDSS agonist mode | activation, % at 2 µM | 0.18% of 360,000 active | AID 493084
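TRHR-expressing cells loaded with fluo-8 calcium dye; 23 nL library compound pin-transferred, kinetic FDSS fluorescence (Ex 480/Em 530) recorded about 180 s for agonist-induced calcium release, before a 10 nM TRH EC20 addition for potentiator mode.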
D1 antagonist = antagonists of human D1 dopamine receptor; P21728; HEK293 TREx D1 cells, calcium flux, dopamine EC80; stronger effect = lower value; activity change, negative = inhibition, % at 10 µM; 3.2% of 360,000 active; in the data active = activity change below about -30%
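Kinetic fluorescence of a calcium dye serves as the read-out. D1-expressing Hek293 Trex cells, induced overnight at 30 C, are exposed to compound for 180 s before an EC80 dopamine addition, then read 180 s further.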
LDHA inh = blocks human lactate dehydrogenase A | purified LDHA, NADH/diaphorase-resazurin fluorescence; stronger effect = lower value | activity change, % (values are at about 110 or 230 µM) | 0.15% of 480,000 active; in the data active = activity change below about -30%
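Human LDH5 at 2 nM final in Tris HCl pH 7.4 with 0.06 mM NADH and 0.2 mM pyruvate, reacted 5 minutes at room temperature. Remaining NADH coupled via diaphorase/resazurin; resorufin fluorescence read at 0 and 20 minutes, normalized to enzyme-free and DMSO wells.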
D1 PAM = potentiators of human D1 dopamine receptor; 0.036% of 360,000 active; potentiation, % at 10 µM; P21728; HEK293 TREx D1 cells, calcium flux, dopamine EC20 potentiation; in the data active = potentiation above about 30%
Each line names hits and unclear results; the compound was inactive in the other large screens; ! = not confirmed by another sample. Rule as the data show it, unless noted: active = activation above about 30%; inactive = the rest.

Cc1ccccc1Cn1ccc(NC(=O)c2cnn3c(C(F)(F)F)cc(-c4ccco4)nc23)n1	D1 antagonist -57
Cc1ccc(S(=O)(=O)NNC(=O)C2Cc3c(ccc4ccccc34)O2)cc1 (stereo not drawn)	D1 ag 33
Cc1ccc(CNC(=O)C(C)OC(=O)c2ccco2)cc1 (stereo not drawn)	none
COC(=O)c1cc(S(=O)(=O)NCC2CCN(Cc3cccc(F)c3)CC2)cn1C	D1 antagonist -39!
O=C(Cn1nnc(-c2ccc(F)cc2)n1)N1N=C(c2cccs2)CC1c1cccs1 (stereo not drawn)	none (no result: TRHR PAM, D1 ag, TRHR ag, D1 antagonist, D1 PAM)
CC(C)(C)C(=O)COC(=O)CNC(=O)c1ccc(Oc2ccccc2)cc1	D1 ag 159, D1 antagonist -49
CC(=O)Nc1ccc(S(=O)(=O)N2CCC(c3ccncc3)CC2)cc1	D1 antagonist -37
Cc1ccc(CN2C3CCCC2CC(NC(=O)c2ccc(C)cc2)C3)cc1 (stereo not drawn)	D1 antagonist -67.9
Cc1ccc(OCCNC(=O)Cc2c[nH]c3ccccc23)c(C)c1	none (no result: TRHR PAM, D1 ag, TRHR ag, D1 antagonist, D1 PAM)
Cc1ccccc1C(=O)NC1CCCC1	none (no result: TRHR PAM, D1 ag, TRHR ag, D1 antagonist, D1 PAM)
Cc1ccccc1COC(=O)CCCC1=NS(=O)(=O)c2ccccc2N1	D1 ag 31
O=C(Cc1cccc(F)c1)Nc1ccccc1C(F)(F)F	none (no result: TRHR PAM, D1 ag, TRHR ag, D1 antagonist, D1 PAM)
CN(CC/C=C1/c2ccccc2CSc2ccccc21)CCCO	D1 ag 31
NS(=O)(=O)c1ccc(NC(=O)COC(=O)C2CCCCC2)cc1	none
CCOc1cccc2cc(-c3nc(-c4ccccc4Cl)no3)c(=O)oc12	none (no result: TRHR PAM, D1 ag, TRHR ag, D1 antagonist, D1 PAM)
CCN(CC)CCNC(=O)c1sc2ncccc2c1-n1cccc1	D1 antagonist -35.7
Cc1cc(C)n(C(=O)CNC(=O)c2ccco2)n1	none
C/C(=N\N=C(N)N)c1cc(Cl)ccc1Cl	D1 antagonist -45
CC(C)C(=O)Nc1ccc2c(C(C(=O)O)N3CCN(Cc4ccccc4)CC3)c[nH]c2c1 (stereo not drawn)	none (no result: TRHR PAM, D1 ag, TRHR ag, D1 antagonist, D1 PAM)
CC[N+]1(C)CCC2C(C1)c1cc(C)ccc1N2C(=O)c1ccccc1Cl (stereo not drawn)	none (no result: TRHR PAM, D1 ag, TRHR ag, D1 antagonist, D1 PAM)
Cc1ccc(NC(=O)CSc2nc(-c3ccco3)cc(C(F)(F)F)n2)c(C)c1	none
O=C(CC(=O)N/N=C/c1c(F)cccc1Cl)NCc1ccccc1	D1 antagonist -81
O=C(Nc1cccc2cccnc12)c1cc(Cl)cc(Cl)c1	none (no result: TRHR PAM, D1 ag, TRHR ag, D1 antagonist, D1 PAM)
CCC(=O)c1ccc(N2CCCCC2)c(F)c1	D1 antagonist -55
CCOC(=O)c1c(-c2ccc(OC)cc2)csc1/N=C/C1=C(O)CCCC1=O	D1 ag 37
COc1cc(CNC(=O)Nc2ccc(C)c(F)c2)ccn1	none (no result: TRHR PAM, D1 ag, TRHR ag, D1 antagonist, D1 PAM)
Cc1cc(=O)oc2cc(NC(=O)CCCOc3ccccc3)ccc12	none (no result: TRHR PAM, D1 ag, TRHR ag, D1 antagonist, D1 PAM)
COc1cc(NS(=O)(=O)c2ccc(NC(=S)NC(=O)/C=C/c3ccc(F)cc3)cc2)ncn1	none
CCC(C(=O)NC1CCCC1)N(Cc1ccc2c(c1)OCO2)C(=O)c1snc(C(N)=O)c1N (stereo not drawn)	none
CC(=O)Nc1ccc(NC(=O)C(C)OC(=O)c2c(C)nn(-c3ccccc3)c2Cl)cc1 (stereo not drawn)	none (no result: D1 PAM)
Cc1ccc(Nc2nnc(-c3ccc(C)c(S(=O)(=O)N4CCOCC4)c3)c3ccccc23)c(C)c1	D1 antagonist -45
COc1ccc(O)c(C(=O)c2cnc3onc(C)c3c2)c1	D1 antagonist -39
CCOc1ccccc1OCCn1nc2ccccc2n1	none
COc1ccc(O)c(C(=O)c2cnc3c(c2)c(C)nn3C)c1	none
CCOc1ccc(OCCC(=O)OCC(=O)N2CCN(S(=O)(=O)c3ccc(Cl)cc3)CC2)cc1	D1 antagonist -32
CN(CC(=O)NCc1ccc(F)cc1)CC(=O)Nc1ccc(Cl)c(C(F)(F)F)c1	D1 antagonist -33
CCCCCCOc1ccc(C=O)cc1	none (no result: TRHR PAM, D1 ag, TRHR ag, D1 antagonist, D1 PAM)
Cc1cccc(NC(=O)C(C)C(=O)c2ccccc2)c1 (stereo not drawn)	none
O=C(NCCc1ccncc1)Nc1ccc(Cl)cc1	none

Source: PubChem BioAssay
